# Screens deposited in PubChem by several laboratories.
# Most compounds without a hit are left out; they make up all but 1.5% or so of the library.
# EBV gp42 inh: Epstein-Barr virus gp42 inhibitors, primary screen, biochemical, uHTS, fluorescence polarization. inhibition, % (tested at 21.74 µM). Glycoprotein 42 (Epstein-Barr virus (strain AG876)), Q1HVG2. actives 0.42% (n = 220,000). Fluorescence polarization binding assay, mP read-out; in the data active = inhibition above about 50%
# eLon inh: inhibitors of E. coli Lon protease, primary screen, biochemical, fluorescence polarization. purified E. coli Lon protease. P0A9M0. actives 0.42% (n = 360,000). inhibition, % at 7.94 µM. AID 602123, 2011; in the data active = inhibition above about 13%, passing the limit was not always enough
# MEX-5 binding: MEX-5 zinc finger RNA-binding disruptors – biochemical, C. elegans, fluorescence polarization, MLPCN library, primary screen; MEX-5/FITC-TCR2 RNA binding; active compounds read low; activity score (negative = inhibition of binding), % at 10 µM; actives 0.38% (n = 300,000);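 active = inhibition past about -25% in most replicates, and total fluorescence under double the plate's negative control median, limit read from the data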
# GLD-1 TGE inh: GLD-1/TGE RNA complex disruptors, primary screen, biochemical, fluorescence polarization | purified GLD-1 + fluorescein TGE RNA | inhibition, % at 5.96 µM | actives 0.44% (n = 320,000);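 active = percent inhibition above a per-plate cutoff, the plate mean of test compounds plus 3 SD, cut at about 30% in these data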
# Target sequence (Q17339 whole entry, looked up): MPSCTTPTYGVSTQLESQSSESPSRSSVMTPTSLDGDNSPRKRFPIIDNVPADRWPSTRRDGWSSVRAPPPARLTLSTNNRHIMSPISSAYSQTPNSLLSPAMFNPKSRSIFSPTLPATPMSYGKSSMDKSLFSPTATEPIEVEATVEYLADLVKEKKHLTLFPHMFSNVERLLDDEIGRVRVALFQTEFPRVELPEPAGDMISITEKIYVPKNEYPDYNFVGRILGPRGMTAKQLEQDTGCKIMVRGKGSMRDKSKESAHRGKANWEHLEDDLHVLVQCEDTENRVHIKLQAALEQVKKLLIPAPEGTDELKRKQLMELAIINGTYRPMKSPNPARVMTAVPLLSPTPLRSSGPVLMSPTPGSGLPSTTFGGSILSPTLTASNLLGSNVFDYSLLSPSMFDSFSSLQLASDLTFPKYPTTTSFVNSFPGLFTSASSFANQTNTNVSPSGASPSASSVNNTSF
# Bcl-xL primary: inhibitors of human Bcl-xL, primary screen, biochemical, fluorescence polarization, HTS | Bcl-2-like protein 1 (Homo sapiens), Q07817 | GST-Bcl-xL / FITC-Bim BH3 peptide fluorescence polarization | inhibition, % at 10.9 µM | actives 0.7% (n = 320,000) | AID 2129, 2009;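 active = inhibition above the mean of all tested compounds plus 3 SD, cutoff set per campaign, cut at about 30% in these data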;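 note: inhibitors lower millipolarization by displacing the labeled peptide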
# MCL1 BIM primary: inhibitors of MCL1 binding to BIM-BH3, primary screen, biochemical, fluorescence polarization. Induced myeloid leukemia cell differentiation protein Mcl-1 (Homo sapiens), Q07820. GST-MCL1 / FITC-Bim-BH3 fluorescence polarization. inhibition, % at 10.9 µM. actives 0.68% (n = 320,000). AID 2057, 2009;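 active = inhibition above the mean inhibition of all tested compounds plus 3 SD, set per campaign, cut at about 40% in these data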;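 note: higher means more loss of mP so more displacement of Bim peptide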
# A number is an active result; . = inactive; / = no result shown.
SMILES,EBV gp42 inh,eLon inh,MEX-5 binding,GLD-1 TGE inh,Bcl-xL primary,MCL1 BIM primary
CCc1ccc(Nc2n[n+](C)c(-c3ccncc3)s2)cc1,/,.,.,.,.,.
O=[N+]([O-])c1ccc(-c2cn(-c3ccc(Cl)cc3)c(=S)[nH]2)cc1,54,.,.,.,.,.
O=c1c2ccccc2nc2n1CC/C2=C\c1ccccc1[N+](=O)[O-],66,/,/,/,/,/
Cc1cc(C)c(NC(=S)NC(CO)(CO)CO)c(C)c1,.,.,.,.,.,.
COc1ccc(-c2sc3ccc(N4CCOCC4)cc3c2-c2ccc(OC)c(F)c2)cc1,/,.,.,.,.,.
CC(C)(C)NC(=S)NCc1ccncc1,.,.,.,.,.,.
CCc1nc2ccc(C(=O)NC3CCN(Cc4ccccc4)CC3)cn2c1N(C)Cc1ccc(N(C)C)cc1,/,.,/,/,/,/
O=Cc1ccc2oc3nc4n(c(=O)c3c(=O)c2c1)CCCS4,85,.,.,.,.,.
Cc1cccc(CSc2nc3c(c(-c4cccs4)c2C#N)CN(C)CC3)c1,.,.,.,.,33,.
O=C1NC(=S)S/C1=C\c1ccc(SCc2ccccc2)o1,.,.,/,.,.,.
Cc1cccc(NC(=O)c2cccc3c2-c2ccccc2C3=O)n1,.,.,.,.,67,.
C[C@H]1COc2cccc(N3CCC[C@@H]3CO)c2S(=O)(=O)N1,/,.,/,/,/,/
Cc1sc2nc(COC(=O)c3cccc(S(=O)(=O)N(C)c4ccccc4)c3)[nH]c(=O)c2c1C,.,.,.,.,39,.
CCOC(=O)c1cc2c(=O)n3cccc(C)c3nc2n(CCCOC)c1=NC(=O)c1cccnc1,.,.,.,.,.,.
COc1ccc(/C=N/Nc2cc(=O)n(C)c(=O)n2C)cc1OC,.,.,.,.,.,.
O=C(NNC(=O)c1ccccc1O)c1ccco1,.,.,-29,.,.,.
Cc1ccc(C2(C)NC(=O)N(CC(=O)N3CCN(S(=O)(=O)c4ccc(Cl)s4)CC3)C2=O)cc1 (centres undefined),/,.,.,.,.,.
C/C(=N\Nc1ccc(Cl)c(C(=O)O)c1)c1ccc[nH]1,.,.,-38,.,.,.
COc1nc(NC(C)C)nc(N(C#N)CN2C(=O)c3ccccc3S2(=O)=O)n1,.,.,.,.,.,.
N#CC1=C2SCC(O)(c3ccccc3)N2C(=O)CC1c1cccs1 (centres undefined),.,.,/,.,36,.
O=C(Cn1c(=O)oc2ccccc21)N1CCN(S(=O)(=O)c2ccccc2)CC1,/,.,/,.,.,.
NC(=O)c1sc(=S)n2c1[nH]c(=O)c1sccc12,.,.,.,.,.,.
O=C(NCc1ccccn1)C(=O)NCC(c1ccco1)N1CCN(c2ccc(F)cc2)CC1 (centres undefined),.,.,.,.,32,.
Nc1ccc2c(c1)nc(Cc1ccccc1)n2CCO,.,.,.,.,.,.
COc1ccc(OC)c(/C=c2\sc3nc(-c4cccs4)nn3c2=O)c1,135,.,-51,.,.,.
COc1ccc(CN2CCN(C(=O)C3CCC(CNS(=O)(=O)c4ccc(C)cc4)CC3)CC2)c(OC)c1OC (centres undefined),.,.,.,.,.,.
C=C[C@](C)(CC[C@@]1(C)C(C)CC(OC2OC(C)C(OC3OC(COC(C)=O)C(O)C(O)C3O)C(O)C2O)[C@@]2(C)C(C)=CCCC12)OC1OC(C)C(O[C@@H]2O[C@@H](C)C(O)C(O)[C@H]2O)C(O)C1O (some centres undefined),/,.,/,.,/,/
CC(=O)NNC(=O)c1sc(=S)n2c1[nH]c(=O)c1sccc12,.,.,-49,.,.,.
Cc1ccc(S(=O)(=O)/N=C(/Nc2c(C)n(C)n(-c3ccccc3)c2=O)c2ccccc2)cc1,.,.,.,.,.,.
CCn1c(=O)c2sccc2n2c(CCCC(=O)N3CCN(c4ccccn4)CC3)nnc12,/,.,.,.,.,.
